Results from the supplement of paper PMC10849652.
About 7,900 targets were measured; listed, in parts, are those with a hit and a random draw of the rest. About 0.6% of all pairs of compound and target were hits.

Assays:
Test in all cases: log2 fold change, soluble protein after heating vs DMSO (PISA); higher = thermal stabilisation; K562 cells, 10 uM, 30 min; active = over 0.2 and 3.5 SD of the protein, either way, in both replicates (recomputed)
bafetinib = compound: Cc1ccc(NC(=O)c2ccc(CN3CC[C@H](N(C)C)C3)c(C(F)(F)F)c2)cc1Nc1nccc(-c2cncnc2)n1 [bafetinib]
Method in brief: (§1)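 For each measurement, 10 μM compound was applied for 30 min to K562 cells at 2×10^6 cells/mL. Aliquots were heated for 3 min across 48°C-58°C, pooled, and extracted in PBS with 0.5% NP-40 at 4°C; the supernatant after 21,000xg for 90 min was soluble protein. This was quantified by TMTpro 16plex LC-MS/MS with channel sums equalised, and thermal stability was reported relative to control samples from duplicates, on a log2 fold-change scale.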

[1] = compound: Cc1cccc(CC(=O)N2CCc3c2ccc(-c2cn(C)c4ncnc(N)c24)c3F)n1
Method in brief: as §1

nilotinib = compound: Cc1cn(-c2cc(NC(=O)c3ccc(C)c(Nc4nccc(-c5cccnc5)n4)c3)cc(C(F)(F)F)c2)cn1 [nilotinib]
Method in brief: as §1

[2] = compound: Cc1nc(Nc2n[nH]c3c2CN(C(=O)N[C@H](CN(C)C)c2ccccc2)C3(C)C)c2sccc2n1
Method in brief: as §1

dasatinib = compound: Cc1nc(Nc2ncc(C(=O)Nc3c(C)cccc3Cl)s2)cc(N2CCN(CCO)CC2)n1 [dasatinib]
Method in brief: as §1

[3] = compound: Cc1ncc(-c2ccnc(Nc3ccc(S(C)(=O)=O)cc3)n2)n1C(C)C
Method in brief: as §1

[4] = compound: Cn1cc(-c2ccc3c(c2)CCN3C(=O)Cc2cccc(C(F)(F)F)c2)c2c(N)ncnc21
Method in brief: as §1

[5] = compound: Cn1cc(-c2ccc3nnc(C(F)(F)c4ccc5ncccc5c4)n3n2)cn1
Method in brief: as §1

tipifarnib = compound: Cn1cncc1[C@@](N)(c1ccc(Cl)cc1)c1ccc2c(c1)c(-c1cccc(Cl)c1)cc(=O)n2C [tipifarnib]
Method in brief: as §1

mubritinib = compound: FC(F)(F)c1ccc(/C=C/c2nc(COc3ccc(CCCCn4ccnn4)cc3)co2)cc1 [mubritinib]
Method in brief: as §1

[6] = compound: NC(=O)Nc1cc(-c2cccc(F)c2)sc1C(=O)N[C@H]1CCCNC1
Method in brief: as §1

[7] = compound: NC(=O)c1cnc(N[C@@H]2CCCC[C@@H]2N)nc1Nc1cccc(-n2nccn2)c1
Method in brief: as §1

[8] = compound: NC1(c2ccc(-c3nc4ccn5c(=O)[nH]nc5c4cc3-c3ccccc3)cc2)CCC1
Method in brief: as §1

[9] = compound: NCC(=O)Nc1ccc(-n2nc(C(F)(F)F)cc2-c2ccc3c(ccc4ccccc43)c2)cc1
Method in brief: as §1

entinostat = compound: Nc1ccccc1NC(=O)c1ccc(CNC(=O)OCc2cccnc2)cc1 [entinostat]
Method in brief: as §1

vorinostat = compound: O=C(CCCCCCC(=O)Nc1ccccc1)NO [vorinostat]
Method in brief: as §1

citarinostat = compound: O=C(CCCCCCNC(=O)c1cnc(N(c2ccccc2)c2ccccc2Cl)nc1)NO [citarinostat]
Method in brief: as §1

silmitasertib = compound: O=C(O)c1ccc2c(c1)nc(Nc1cccc(Cl)c1)c1ccncc12 [silmitasertib]
Method in brief: as §1

[10] = compound: c1cc(OCCN2CCCCC2)cc(-c2n[nH]c3ccc(-c4nnc[nH]4)cc23)c1
Method in brief: as §1

[11] = compound: O=C1NC(=O)C(c2cnc3ccccn23)=C1c1cn2c3c(cc(F)cc13)CN(C(=O)N1CCCCC1)CC2
Method in brief: as §1

Measured: log2 fold change

FAM241A (UniProt Q8N8J7)
inactive: bafetinib -0.143 | [1] -0.056 | nilotinib -0.027 | [2] 0.029 | dasatinib 0.02 | [3] -0.095 | [4] 0.046 | [5] 0.049 | tipifarnib 0.008 | mubritinib 0.028 | [7] -0.033 | [8] -0.032 | [9] -0.004 | vorinostat -0.005 | citarinostat -0.09 | silmitasertib 0.045 | [10] -0.058
active: [6] 0.661 | entinostat 0.424

EEF1A1 (UniProt P68104)
Chain of UniProt P68104 (P68104 whole entry, looked up): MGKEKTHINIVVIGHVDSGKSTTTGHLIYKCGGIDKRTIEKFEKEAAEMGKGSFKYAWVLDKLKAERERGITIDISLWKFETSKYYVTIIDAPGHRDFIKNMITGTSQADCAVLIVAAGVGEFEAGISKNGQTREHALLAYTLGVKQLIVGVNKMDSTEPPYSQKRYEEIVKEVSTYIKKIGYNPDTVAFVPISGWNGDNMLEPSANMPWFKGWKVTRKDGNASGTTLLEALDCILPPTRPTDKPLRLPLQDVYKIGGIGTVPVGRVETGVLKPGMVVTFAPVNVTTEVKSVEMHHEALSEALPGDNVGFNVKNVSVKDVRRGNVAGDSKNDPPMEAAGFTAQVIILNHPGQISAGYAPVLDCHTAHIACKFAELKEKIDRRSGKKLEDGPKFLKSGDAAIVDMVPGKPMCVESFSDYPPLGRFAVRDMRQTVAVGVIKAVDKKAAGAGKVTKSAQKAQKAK
inactive: bafetinib -0.114 | nilotinib 0.042 | [2] -0.113 | dasatinib -0.116 | [3] 0.001 | [4] 0.044 | [5] -0.063 | tipifarnib -0.057 | mubritinib -0.033 | [6] -0.046 | [7] 0.084 | [8] 0.091 | [9] 0.191 | entinostat -0.017 | citarinostat -0.04 | silmitasertib -0.11 | [11] 0.023 | [10] 0.07

EXOSC10 (UniProt Q01780)
inactive: [1] 0 | dasatinib 0.017 | [4] 0.152 | [5] 0.251 | tipifarnib 0.195 | mubritinib 0.046 | [6] -0.49 | [7] -0.054 | [8] 0.014 | [9] -0.189 | entinostat -0.339 | vorinostat 0.039 | citarinostat -0.125 | silmitasertib 0.041 | [11] -0.044 | [10] 0.01
active: bafetinib -0.63

EXOC7 (UniProt Q9UPT5)
inactive: bafetinib -0.026 | [1] 0.014 | nilotinib -0.046 | [2] -0.139 | dasatinib -0.234 | [3] -0.035 | [4] 0.002 | [5] 0 | tipifarnib -0.089 | mubritinib -0.011 | [6] 0.009 | [7] -0.142 | [8] -0.223 | [9] -0.022 | entinostat 0.04 | vorinostat 0.09 | citarinostat 0.077 | silmitasertib 0.052 | [11] 0.028 | [10] -0.012

DAG1 (UniProt Q14118)
Chain of UniProt Q14118 (Q14118 whole entry, looked up): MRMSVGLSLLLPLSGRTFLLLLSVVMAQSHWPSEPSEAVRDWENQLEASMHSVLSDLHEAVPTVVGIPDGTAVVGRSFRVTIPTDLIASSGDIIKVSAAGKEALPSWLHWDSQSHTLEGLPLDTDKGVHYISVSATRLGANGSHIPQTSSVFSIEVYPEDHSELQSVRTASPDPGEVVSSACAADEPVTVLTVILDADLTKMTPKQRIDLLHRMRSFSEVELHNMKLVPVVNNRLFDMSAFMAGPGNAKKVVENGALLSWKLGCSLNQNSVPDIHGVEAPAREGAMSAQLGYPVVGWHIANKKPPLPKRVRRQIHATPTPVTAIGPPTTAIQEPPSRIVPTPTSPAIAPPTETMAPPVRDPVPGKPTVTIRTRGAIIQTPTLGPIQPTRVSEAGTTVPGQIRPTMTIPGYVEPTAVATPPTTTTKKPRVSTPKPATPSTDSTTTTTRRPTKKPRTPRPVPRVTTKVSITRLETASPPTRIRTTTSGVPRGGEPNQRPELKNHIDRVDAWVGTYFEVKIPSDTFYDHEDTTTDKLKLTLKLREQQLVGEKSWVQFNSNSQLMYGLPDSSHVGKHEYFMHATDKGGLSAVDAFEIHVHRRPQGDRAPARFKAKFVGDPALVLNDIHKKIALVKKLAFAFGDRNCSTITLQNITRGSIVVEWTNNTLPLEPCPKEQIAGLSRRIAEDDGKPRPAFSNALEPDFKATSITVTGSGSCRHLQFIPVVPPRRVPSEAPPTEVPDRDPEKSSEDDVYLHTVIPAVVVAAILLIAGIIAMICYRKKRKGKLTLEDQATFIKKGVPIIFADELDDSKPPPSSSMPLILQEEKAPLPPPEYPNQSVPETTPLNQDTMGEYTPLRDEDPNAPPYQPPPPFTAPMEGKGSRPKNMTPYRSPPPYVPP
inactive: bafetinib 0.03 | [1] -0.076 | nilotinib 0.085 | [2] 0.003 | dasatinib 0.025 | [3] -0.008 | [4] -0.001 | [5] 0.073 | tipifarnib 0.035 | mubritinib 0.05 | [6] -0.035 | [7] 0.123 | [8] 0.081 | [9] -0.054 | entinostat -0.013 | vorinostat 0.023 | citarinostat -0.015 | silmitasertib -0.005 | [11] -0.015 | [10] -0.001

DPYSL2 (UniProt Q16555)
inactive: bafetinib -0.114 | [1] 0.081 | nilotinib 0.046 | [2] -0.063 | dasatinib 0 | [3] 0.079 | [4] 0.042 | tipifarnib 0.015 | mubritinib -0.048 | [6] 0.053 | [7] 0.01 | [8] 0.014 | [9] -0.056 | entinostat -0.037 | vorinostat 0.276 | citarinostat -0.017 | silmitasertib -0.118 | [11] -0.224 | [10] -0.054

CTSZ (UniProt Q9UBR2)
Chain of UniProt Q9UBR2 (Q9UBR2 whole entry, looked up): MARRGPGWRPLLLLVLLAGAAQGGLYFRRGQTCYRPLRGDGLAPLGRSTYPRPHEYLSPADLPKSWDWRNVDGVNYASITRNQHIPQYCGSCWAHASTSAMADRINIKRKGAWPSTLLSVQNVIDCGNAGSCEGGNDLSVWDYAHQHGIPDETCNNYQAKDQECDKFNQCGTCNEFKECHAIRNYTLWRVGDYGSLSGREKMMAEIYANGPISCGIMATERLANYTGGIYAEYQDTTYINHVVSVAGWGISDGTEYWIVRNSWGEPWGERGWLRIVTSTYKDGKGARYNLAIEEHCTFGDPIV
inactive: [1] -0.027 | nilotinib 0.028 | [2] -0.146 | dasatinib 0.054 | [3] -0.022 | [4] 0.058 | [5] 0.022 | tipifarnib 0.052 | mubritinib 0.033 | [6] -0.029 | [7] -0.005 | [9] 0.044 | entinostat -0.023 | vorinostat 0.013 | citarinostat 0.019 | silmitasertib 0.008 | [11] -0.047 | [10] 0.006
active: bafetinib -1.01 | [8] -0.511

DAXX (UniProt Q9UER7)
inactive: bafetinib -0.119 | [1] -0.089 | nilotinib 0.055 | [2] -0.106 | dasatinib -0.034 | [3] 0 | [4] 0.061 | [5] -0.016 | tipifarnib 0.034 | [6] 0.093 | [7] -0.103 | [9] -0.08 | entinostat -0.099 | vorinostat 0.034 | citarinostat 0.075 | [10] -0.076

FAM160A2 isoform 2 (UniProt Q8N612)
inactive: bafetinib -0.208 | [1] -0.145 | nilotinib -0.085 | [2] 0.192 | dasatinib -0.186 | [3] -0.101 | [4] -0.083 | [5] 0.046 | mubritinib 0.093 | [8] 0.158 | [9] -0.26 | vorinostat -0.009 | citarinostat -0.154 | silmitasertib 0.057 | [11] 0.026 | [10] 0.068

CYB561A3 isoform 2 (UniProt Q8NBI2)
Chain of UniProt Q8NBI2 (Q8NBI2 whole entry, looked up): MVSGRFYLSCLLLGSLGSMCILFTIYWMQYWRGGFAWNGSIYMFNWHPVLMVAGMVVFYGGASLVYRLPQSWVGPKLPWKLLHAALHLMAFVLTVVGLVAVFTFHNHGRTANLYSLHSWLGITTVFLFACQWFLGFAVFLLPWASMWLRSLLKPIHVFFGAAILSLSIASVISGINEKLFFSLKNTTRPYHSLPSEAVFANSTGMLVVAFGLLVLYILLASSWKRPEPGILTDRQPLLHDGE
inactive: bafetinib 0.03 | [1] -0.223 | nilotinib 0.012 | [2] 0.065 | dasatinib 0.034 | [3] -0.029 | [4] 0.004 | [5] -0.044 | tipifarnib -0.087 | mubritinib -0.015 | [6] -0.019 | [7] -0.075 | [8] -0.066 | entinostat -0.004 | vorinostat -0.254 | citarinostat -0.081 | silmitasertib 0.04 | [10] 0.035

DDB1 isoform 2 (UniProt Q16531)
Chain of UniProt Q16531 (Q16531 whole entry, looked up): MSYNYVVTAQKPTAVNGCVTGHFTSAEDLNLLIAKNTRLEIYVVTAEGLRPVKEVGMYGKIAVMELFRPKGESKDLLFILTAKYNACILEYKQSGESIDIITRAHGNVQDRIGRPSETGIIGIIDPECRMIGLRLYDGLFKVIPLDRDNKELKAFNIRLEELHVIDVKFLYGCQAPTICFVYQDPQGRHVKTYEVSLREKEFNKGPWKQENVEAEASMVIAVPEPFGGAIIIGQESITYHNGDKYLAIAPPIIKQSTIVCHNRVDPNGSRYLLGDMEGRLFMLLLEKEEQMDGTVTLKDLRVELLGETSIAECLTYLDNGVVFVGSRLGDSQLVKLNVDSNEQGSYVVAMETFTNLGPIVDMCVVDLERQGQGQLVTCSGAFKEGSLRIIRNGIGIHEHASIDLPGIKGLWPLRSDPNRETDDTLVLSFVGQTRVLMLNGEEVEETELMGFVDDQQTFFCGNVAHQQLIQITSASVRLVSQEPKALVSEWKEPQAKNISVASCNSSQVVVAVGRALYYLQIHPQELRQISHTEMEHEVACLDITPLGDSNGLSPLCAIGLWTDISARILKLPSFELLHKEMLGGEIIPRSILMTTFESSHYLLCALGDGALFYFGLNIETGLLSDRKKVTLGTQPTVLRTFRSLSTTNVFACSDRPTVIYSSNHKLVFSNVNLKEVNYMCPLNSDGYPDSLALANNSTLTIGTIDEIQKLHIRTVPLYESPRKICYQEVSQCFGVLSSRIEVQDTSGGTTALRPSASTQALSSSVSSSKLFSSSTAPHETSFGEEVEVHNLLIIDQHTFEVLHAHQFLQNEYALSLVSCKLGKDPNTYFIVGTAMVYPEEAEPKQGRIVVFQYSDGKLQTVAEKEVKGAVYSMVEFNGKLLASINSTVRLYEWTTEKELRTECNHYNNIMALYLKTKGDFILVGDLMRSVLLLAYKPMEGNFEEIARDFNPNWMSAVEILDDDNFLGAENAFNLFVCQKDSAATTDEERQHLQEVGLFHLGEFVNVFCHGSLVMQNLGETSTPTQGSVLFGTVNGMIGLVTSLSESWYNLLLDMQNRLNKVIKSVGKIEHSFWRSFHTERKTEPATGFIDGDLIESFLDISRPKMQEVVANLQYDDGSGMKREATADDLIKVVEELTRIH
inactive: bafetinib -0.286 | [1] -0.094 | [6] -0.295 | entinostat -0.237 | vorinostat -0.032 | citarinostat -0.203 | [11] -0.09 | [10] -0.12

EHBP1L1 (UniProt Q8N3D4)
inactive: bafetinib 0.194 | [1] -0.006 | nilotinib -0.081 | [2] -0.218 | dasatinib -0.123 | [3] 0.256 | [4] 0.005 | [5] 0.006 | tipifarnib -0.039 | mubritinib 0.007 | [6] -0.091 | [7] -0.04 | [8] -0.039 | [9] -0.039 | entinostat 0 | vorinostat 0.054 | citarinostat 0.041 | silmitasertib 0.015 | [11] -0.043 | [10] -0.101

DNM2 isoform 4 (UniProt P50570)
Chain of UniProt P50570 (P50570 whole entry, looked up): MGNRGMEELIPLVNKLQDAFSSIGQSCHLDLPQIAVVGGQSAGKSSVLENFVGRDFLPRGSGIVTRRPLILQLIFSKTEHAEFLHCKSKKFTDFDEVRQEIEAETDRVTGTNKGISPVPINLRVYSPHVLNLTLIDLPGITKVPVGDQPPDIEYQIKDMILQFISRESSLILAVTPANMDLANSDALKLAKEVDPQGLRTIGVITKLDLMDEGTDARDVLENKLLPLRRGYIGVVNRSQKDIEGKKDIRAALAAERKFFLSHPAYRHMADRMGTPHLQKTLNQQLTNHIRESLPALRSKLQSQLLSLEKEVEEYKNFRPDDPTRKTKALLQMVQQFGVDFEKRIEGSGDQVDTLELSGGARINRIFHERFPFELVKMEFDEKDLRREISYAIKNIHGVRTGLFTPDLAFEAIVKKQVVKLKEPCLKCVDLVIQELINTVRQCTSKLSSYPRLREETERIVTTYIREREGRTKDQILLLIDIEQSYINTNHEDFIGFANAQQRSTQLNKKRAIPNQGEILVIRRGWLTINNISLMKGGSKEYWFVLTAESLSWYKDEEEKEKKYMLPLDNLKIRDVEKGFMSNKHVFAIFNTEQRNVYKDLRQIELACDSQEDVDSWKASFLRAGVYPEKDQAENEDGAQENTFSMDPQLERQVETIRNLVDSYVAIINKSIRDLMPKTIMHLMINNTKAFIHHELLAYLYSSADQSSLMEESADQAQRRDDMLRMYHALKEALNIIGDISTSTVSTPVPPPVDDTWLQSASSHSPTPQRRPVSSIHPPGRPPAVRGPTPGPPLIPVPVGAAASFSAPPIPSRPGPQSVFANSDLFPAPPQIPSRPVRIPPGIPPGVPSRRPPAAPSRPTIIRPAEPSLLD
inactive: bafetinib 0.154 | [1] 0.062 | nilotinib -0.006 | [2] 0.047 | dasatinib -0.007 | [3] -0.047 | [4] 0.006 | [5] 0.005 | mubritinib 0.108 | [6] -0.033 | [8] -0.318 | entinostat 0.342 | vorinostat -0.068 | citarinostat -0.113 | silmitasertib 0.116 | [11] 0.19 | [10] 0.06

DTYMK (UniProt P23919)
Chain of UniProt P23919 (P23919 whole entry, looked up): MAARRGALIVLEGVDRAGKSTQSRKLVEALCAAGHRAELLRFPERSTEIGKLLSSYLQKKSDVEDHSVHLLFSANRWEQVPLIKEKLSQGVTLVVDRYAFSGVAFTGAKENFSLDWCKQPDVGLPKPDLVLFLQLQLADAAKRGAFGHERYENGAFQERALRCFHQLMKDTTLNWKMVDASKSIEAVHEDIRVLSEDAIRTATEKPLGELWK
inactive: bafetinib 0.044 | [1] 0.007 | nilotinib 0.042 | [2] 0.041 | dasatinib -0.151 | [3] -0.029 | [4] 0.045 | [5] 0.002 | tipifarnib -0.019 | mubritinib 0.078 | [6] 0.005 | [7] -0.011 | [8] -0.169 | [9] -0.014 | entinostat -0.035 | vorinostat 0.043 | citarinostat 0.047 | silmitasertib -0.04 | [11] -0.058 | [10] -0.071

FAM207A (UniProt Q9NSI2)
Chain of UniProt Q9NSI2 (Q9NSI2 whole entry, looked up): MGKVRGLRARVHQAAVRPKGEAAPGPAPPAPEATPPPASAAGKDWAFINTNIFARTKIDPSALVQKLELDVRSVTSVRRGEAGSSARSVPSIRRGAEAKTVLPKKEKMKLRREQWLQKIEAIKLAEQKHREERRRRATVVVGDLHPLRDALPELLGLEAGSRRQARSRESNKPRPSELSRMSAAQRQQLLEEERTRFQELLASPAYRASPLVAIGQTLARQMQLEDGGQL
inactive: bafetinib 0.002 | [1] 0.076 | nilotinib -0.071 | [2] -0.087 | dasatinib 0.006 | [3] -0.059 | [5] -0.127 | tipifarnib 0.003 | mubritinib -0.238 | [6] -0.005 | [7] 0.076 | [8] -0.165 | [9] -0.042 | entinostat 0.052 | vorinostat 0.015 | citarinostat 0.106 | silmitasertib 0.356 | [11] 0.099 | [10] -0.117

FAM122A (UniProt Q96E09)
Chain of UniProt Q96E09 (Q96E09 whole entry, looked up): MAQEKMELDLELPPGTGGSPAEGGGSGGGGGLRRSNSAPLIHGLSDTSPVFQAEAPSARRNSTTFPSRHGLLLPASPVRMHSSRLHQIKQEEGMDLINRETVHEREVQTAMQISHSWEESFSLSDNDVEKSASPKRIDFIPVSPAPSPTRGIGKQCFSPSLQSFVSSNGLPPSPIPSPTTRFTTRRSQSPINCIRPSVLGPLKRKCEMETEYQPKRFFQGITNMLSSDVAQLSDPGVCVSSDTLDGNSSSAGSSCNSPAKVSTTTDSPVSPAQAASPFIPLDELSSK
inactive: bafetinib -0.096 | [1] -0.185 | nilotinib 0.027 | [2] -0.184 | dasatinib -0.054 | [3] 0.059 | [4] 0.024 | [5] 0.037 | tipifarnib -0.059 | mubritinib 0.009 | [6] -0.031 | [7] 0.076 | [8] -0.048 | [9] 0.023 | entinostat 0.143 | vorinostat 0.025 | citarinostat -0.009 | silmitasertib 0.005 | [11] -0.052 | [10] 0.062

FAM118B (UniProt Q9BPY3)
Chain of UniProt Q9BPY3 (Q9BPY3 whole entry, looked up): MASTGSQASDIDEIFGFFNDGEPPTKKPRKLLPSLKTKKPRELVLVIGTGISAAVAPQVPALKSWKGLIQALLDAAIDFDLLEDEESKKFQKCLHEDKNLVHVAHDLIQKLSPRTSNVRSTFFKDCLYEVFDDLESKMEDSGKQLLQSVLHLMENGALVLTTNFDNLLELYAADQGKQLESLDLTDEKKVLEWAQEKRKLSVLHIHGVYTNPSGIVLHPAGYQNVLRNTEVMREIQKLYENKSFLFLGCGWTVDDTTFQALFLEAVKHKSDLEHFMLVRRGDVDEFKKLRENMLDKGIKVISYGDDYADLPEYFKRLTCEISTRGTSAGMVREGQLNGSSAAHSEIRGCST
active: [8] -0.381
inactive: bafetinib -0.083 | [1] 0.028 | nilotinib -0.114 | [2] -0.106 | [3] 0.022 | [4] 0.014 | [5] 0.02 | tipifarnib -0.083 | mubritinib 0.015 | [6] -0.034 | [7] -0.118 | [9] -0.027 | entinostat 0.047 | vorinostat 0.064 | citarinostat 0.052 | silmitasertib -0.082 | [11] -0.13 | [10] -0.078
